This passage reports growth inhibition results from PubChem BioAssay (NCI).

About 79,000 compounds went through this panel and 15% of them were active in at least one assay; those are over-represented in the sample as a whole. Values without a mark were called inactive. Active and inactive are the calls of the source. Rule as the data show it: active = growth inhibition above about 70%; inactive = the rest.

Test [1] is described as follows: NCI Yeast Anticancer Drug Screen. Data for the rad50 strain (AID 155).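 Also: 0% = growth of vehicle-only cultures of the same strain.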 Conditions: S. cerevisiae rad50 strain growth inhibition, stronger effect = higher value. The method, boiled down:
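Growth of the mutant yeast was measured after compound exposure and referenced to vehicle-treated cultures.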

Test [2] in a line: NCI Yeast Anticancer Drug Screen. Data for the mec2-1 strain (AID 157). Conditions: S. cerevisiae mec2-1 strain, stronger effect = higher value. The method, boiled down:
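Mutant yeast (mec2-1) grown with compound; growth inhibition relative to vehicle control reported.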

A short description of test [3]: NCI Yeast Anticancer Drug Screen. Data for the sgs1 mgt1 strain (AID 161).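 Also: 0% = growth of cultures given vehicle only.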 As to conditions: S. cerevisiae sgs1 mgt1 strain, stronger effect = higher value. A digest of the protocol: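 Percent growth inhibition was derived by comparing compound-exposed mutant yeast with vehicle-exposed cultures. The strain carries alterations in DNA damage repair.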
Test [4] can be described thus: NCI Yeast Anticancer Drug Screen. Data for the cln2 rad14 strain (AID 165).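 Also: 0% = growth equal to vehicle treated cultures.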 Conditions: S. cerevisiae cln2 rad14 strain, stronger effect = higher value. The method, boiled down: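 Readout is yeast growth inhibition versus vehicle-treated controls, using a strain with cln2 and rad14 alterations exposed to compound.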
The nature of test [5]: NCI Yeast Anticancer Drug Screen. Data for the bub3 strain (AID 167). Conditions: S. cerevisiae bub3 mutant strain, stronger effect = higher value. The method, boiled down:
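Whole-cell yeast assay. The mutant strain was incubated with compounds, and growth inhibition was determined by comparison with vehicle-treated cells.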

A short description of test [6]: NCI Yeast Anticancer Drug Screen. Data for the mlh1 rad18 strain (AID 175). Conditions: S. cerevisiae mlh1 rad18 strain growth inhibition, stronger effect = higher value. A digest of the protocol: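 Genetically defined yeast (DNA repair-deficient) exposed to compounds; growth inhibition determined relative to vehicle.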
[7] abbreviates: at 5.0 µM (retest, dose inferred, filed as 0.5).
Setting [8] is: at 50.0 µM (retest, dose inferred, filed as 5.0).

`COc1cccc(/C=C(\NC(=O)c2ccccc2)c2nc3ccccc3s2)c1`: the growth inhibition in test [1] (setting [7]) is 64%; in test [1] (setting [8]), 96% (active); in test [1] (at 50.0 µM), 98.3% (active); in test [2] (setting [7]), 18%; in test [2] (setting [8]), 96% (active); in test [2] (at 50.0 µM), 98.2% (active). Besides, the growth inhibition in test [3] (setting [7]) is 53%; in test [3] (setting [8]), 97% (active); in test [3] (at 50.0 µM) it was 98.8% (active); in test [4] (setting [7]), 13%; in test [4] (setting [8]) it was 97% (active); in test [4] (at 50.0 µM), 97.7% (active). The growth inhibition in test [5] (setting [7]) was 29%; in test [5] (setting [8]), 97% (active); in test [5] (at 50.0 µM), 97.4% (active); in test [6] (setting [7]), 25%; in test [6] (setting [8]) it was 96% (active); in test [6] (at 50.0 µM), 98.3% (active).
In the case of `O=C1CSC(c2ccc(Cl)cc2)N1c1ccc(-c2ccc(-n3c(-c4ccccc4)nc4ccccc4c3=O)cc2)cc1` (stereo not given), the growth inhibition in test [1] (setting [7]) was -6%; in test [1] (setting [8]), 84% (active); in test [1] (at 50.0 µM), 69.4%; in test [2] (setting [7]), 2%; in test [2] (setting [8]) it was 63%; in test [2] (at 50.0 µM), 47.2%. Besides, the growth inhibition in test [3] (setting [7]) is 9%; in test [3] (setting [8]), 65%; in test [3] (at 50.0 µM) it was 84.2% (active); in test [4] (setting [7]), -11%; in test [4] (setting [8]), 50%; in test [4] (at 50.0 µM), 26.9%. Also, the growth inhibition in test [5] (setting [7]) was -4%; in test [5] (setting [8]) it was 95% (active); in test [5] (at 50.0 µM), 84.8% (active); in test [6] (setting [7]), -10%; in test [6] (setting [8]), 94% (active); in test [6] (at 50.0 µM), 87.5% (active).
On to `C=CS(=O)(=O)c1ccc([N+](=O)[O-])cc1`, for which the growth inhibition is -29% in test [1] (setting [7]); 98% (active) in test [1] (setting [8]); 99.7% (active) in test [1] (at 50.0 µM); -7% in test [2] (setting [7]); 99% (active) in test [2] (setting [8]); 99.7% (active) in test [2] (at 50.0 µM). For the same compound, the growth inhibition in test [3] (setting [7]) was 21%; in test [3] (setting [8]), 98% (active); in test [3] (at 50.0 µM) it was 99.5% (active); in test [4] (setting [7]), -16%; in test [4] (setting [8]), 98% (active); in test [4] (at 50.0 µM), 99.7% (active). Moreover, the growth inhibition in test [5] (setting [7]) was 20%; in test [5] (setting [8]) it was 98% (active); in test [5] (at 50.0 µM) it was 99.3% (active); in test [6] (setting [7]), 16%; in test [6] (setting [8]) it was 97% (active); in test [6] (at 50.0 µM) it was 99.2% (active).
`COc1cnc2cc3c4c(cccc4c2c1)NC3=O`: the growth inhibition is 87% (active) in test [1] (setting [7]); 91% (active) in test [1] (setting [8]); 80% (active) in test [1] (at 50.0 µM); 51% in test [2] (setting [7]); 89% (active) in test [2] (setting [8]); 82.2% (active) in test [2] (at 50.0 µM). The growth inhibition was 55% in test [3] (setting [7]); 92% (active) in test [3] (setting [8]); 79.7% (active) in test [3] (at 50.0 µM); 43% in test [4] (setting [7]); 83% (active) in test [4] (setting [8]); 75% (active) in test [4] (at 50.0 µM). In addition, the growth inhibition in test [5] (setting [7]) is 51%; in test [5] (setting [8]) it was 87% (active); in test [5] (at 50.0 µM), 80.8% (active); in test [6] (setting [7]), 75% (active); in test [6] (setting [8]) it was 91% (active); in test [6] (at 50.0 µM), 86% (active).
As for `CC(=O)C1C(=O)C=C(C)OC1=O` (stereo not given), the growth inhibition was 4% in test [1] (setting [7]); 21% in test [1] (setting [8]); 40.5% in test [1] (at 50.0 µM); 8% in test [2] (setting [7]); 18% in test [2] (setting [8]); 29.1% in test [2] (at 50.0 µM). The growth inhibition is 1% in test [3] (setting [7]); 18% in test [3] (setting [8]); -0.75% in test [3] (at 50.0 µM); 7% in test [4] (setting [7]); 13% in test [4] (setting [8]); 3.7% in test [4] (at 50.0 µM). Moreover, the growth inhibition was 0% in test [5] (setting [7]); 2% in test [5] (setting [8]); 28.9% in test [5] (at 50.0 µM); 4% in test [6] (setting [7]); 23% in test [6] (setting [8]); 70.7% (active) in test [6] (at 50.0 µM).
For `CCOC(=O)C1c2[nH]c3ccccc3c2CCN1C(=O)c1ccc(OC)o1` (stereo not given), the growth inhibition in test [1] (setting [7]) was 0%; in test [1] (setting [8]), 71% (active); in test [1] (at 50.0 µM), 83.5% (active); in test [2] (setting [7]) it was -36%; in test [2] (setting [8]), 60%; in test [2] (at 50.0 µM), 79.8% (active). For the same compound, the growth inhibition is 13% in test [3] (setting [7]); 80% (active) in test [3] (setting [8]); 82% (active) in test [3] (at 50.0 µM); 7% in test [4] (setting [7]); 81% (active) in test [4] (setting [8]); 67.7% in test [4] (at 50.0 µM). Also, the growth inhibition in test [5] (setting [7]) was -17%; in test [5] (setting [8]), 76% (active); in test [5] (at 50.0 µM) it was 84.3% (active); in test [6] (setting [7]), -12%; in test [6] (setting [8]), 73% (active); in test [6] (at 50.0 µM), 83.2% (active).
With `N#CCCN(C(=S)Nc1ccc(Cl)c(Cl)c1)C1CCCCC1`, the growth inhibition is 2% in test [1] (setting [7]); 91% (active) in test [1] (setting [8]); 78.9% (active) in test [1] (at 50.0 µM); 0% in test [2] (setting [7]); 91% (active) in test [2] (setting [8]); 79.7% (active) in test [2] (at 50.0 µM). The growth inhibition in test [3] (setting [7]) was 2%; in test [3] (setting [8]), 90% (active); in test [3] (at 50.0 µM) it was 86.3% (active); in test [4] (setting [7]), -1%; in test [4] (setting [8]) it was 83% (active); in test [4] (at 50.0 µM), 71.9% (active). Further, the growth inhibition was 2% in test [5] (setting [7]); 88% (active) in test [5] (setting [8]); 79.2% (active) in test [5] (at 50.0 µM); 3% in test [6] (setting [7]); 90% (active) in test [6] (setting [8]); 75.1% (active) in test [6] (at 50.0 µM).
`CCC(C)OC(=S)S` (stereo not given): the growth inhibition in test [1] (setting [7]) was 4%; in test [1] (setting [8]), 36%; in test [1] (at 50.0 µM), 42.9%; in test [2] (setting [7]), 8%; in test [2] (setting [8]), 44%; in test [2] (at 50.0 µM) it was 33.8%. For the same compound, the growth inhibition in test [3] (setting [7]) was -7%; in test [3] (setting [8]), 26%; in test [3] (at 50.0 µM), 74.2% (active); in test [4] (setting [7]), 1%; in test [4] (setting [8]) it was -4%; in test [4] (at 50.0 µM), -20.8%. Also, the growth inhibition was 3% in test [5] (setting [7]); 59% in test [5] (setting [8]); 90.7% (active) in test [5] (at 50.0 µM); 15% in test [6] (setting [7]); 57% in test [6] (setting [8]); 85% (active) in test [6] (at 50.0 µM).
Consider `Cc1ccc(S(=O)(=O)Oc2ccc(C(C)(C)C)cc2Cl)cc1`, for which the growth inhibition is -8% in test [1] (setting [7]); -11% in test [1] (setting [8]); -5.5% in test [1] (at 50.0 µM); -22% in test [2] (setting [7]); -25% in test [2] (setting [8]); 2% in test [2] (at 50.0 µM). Also, the growth inhibition in test [3] (setting [7]) was 11%; in test [3] (setting [8]), 3%; in test [3] (at 50.0 µM), 9.35%; in test [4] (setting [7]) it was -3%; in test [4] (setting [8]) it was -3%; in test [4] (at 50.0 µM), -7.7%. Moreover, the growth inhibition in test [5] (setting [7]) is 1%; in test [5] (setting [8]) it was -1%; in test [5] (at 50.0 µM) it was 11.4%; in test [6] (setting [7]), 20%; in test [6] (setting [8]), 0%; in test [6] (at 50.0 µM) it was 14.4%.
For `O=C(O)c1cc2ccc(Cl)cc2c2c1C(=O)c1cc(Cl)ccc1-2`, the growth inhibition was 12% in test [1] (setting [7]); 50% in test [1] (setting [8]); 90.3% (active) in test [1] (at 50.0 µM); 0% in test [2] (setting [7]); 33% in test [2] (setting [8]); 57.5% in test [2] (at 50.0 µM). The growth inhibition in test [3] (setting [7]) is -2%; in test [3] (setting [8]) it was 35%; in test [3] (at 50.0 µM), 82.5% (active); in test [4] (setting [7]), -3%; in test [4] (setting [8]), 39%; in test [4] (at 50.0 µM) it was 77.3% (active). The growth inhibition in test [5] (setting [7]) is -2%; in test [5] (setting [8]) it was 33%; in test [5] (at 50.0 µM) it was 82% (active); in test [6] (setting [7]), -4%; in test [6] (setting [8]), 46%; in test [6] (at 50.0 µM), 84.5% (active).
